According to PubChem BioAssay (NCI):
About 79,000 compounds went through this panel and 15% of them were active in at least one assay; those are over-represented in the sample as a whole. Unmarked numbers belong to inactive results. The source made the active and inactive calls. Cut-off read from the data, not from the text of the source: active = growth inhibition above about 70%; inactive = the rest. Where a SMILES comes first, the peptide text is derived from it. The star is where a group is joined. Cbz = O=C(OCc1ccccc1)*; Boc = CC(C)(C)OC(=O)*; OSu = O=C1CCC(=O)N1O*; Bn = c1ccc(C*)cc1

Experiments:
[1] = NCI Yeast Anticancer Drug Screen. Data for the rad50 strain (AID 155);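 note: 0% = growth of vehicle-only cultures of the same strain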; details: S. cerevisiae rad50 strain growth inhibition; at 50.0 µM; hits give high values
In short: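 Compounds were tested on a yeast strain with an engineered DNA damage repair alteration; the reported value is growth inhibition normalised to vehicle treatment.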

[2] = NCI Yeast Anticancer Drug Screen. Data for the mec2-1 strain (AID 157); details: S. cerevisiae mec2-1 strain, at 50.0 µM, hits give high values
In short: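 Compounds were applied to mec2-1 yeast cells. Their growth was then compared with that of vehicle-treated cultures to give growth inhibition.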

[3] = NCI Yeast Anticancer Drug Screen. Data for the sgs1 mgt1 strain (AID 161);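 note: 0% = growth of cultures given vehicle only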; details: S. cerevisiae sgs1 mgt1 strain, at 50.0 µM, hits give high values
In short: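 Growth of a repair-deficient yeast mutant was monitored after compound treatment and expressed as inhibition relative to vehicle-treated cultures.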

[4] = NCI Yeast Anticancer Drug Screen. Data for the cln2 rad14 strain (AID 165);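 note: 0% = growth equal to vehicle treated cultures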; details: S. cerevisiae cln2 rad14 strain, at 50.0 µM, hits give high values
In short: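 Strain: cln2 rad14 yeast, altered in cell cycle control and DNA damage repair. Read-out: growth inhibition vs vehicle.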

[5] = NCI Yeast Anticancer Drug Screen. Data for the bub3 strain (AID 167); details: S. cerevisiae bub3 mutant strain, at 50.0 µM, hits give high values
In short: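 Growth of a checkpoint-deficient yeast mutant is measured after compound exposure. Values represent inhibition relative to vehicle.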

[6] = NCI Yeast Anticancer Drug Screen. Data for the mlh1 rad18 strain (AID 175); details: S. cerevisiae mlh1 rad18 strain growth inhibition; at 50.0 µM; hits give high values
In short: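 A repair-deficient yeast strain is exposed to test compound, and growth is scored relative to vehicle-treated controls.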

| SMILES | growth inhibition [1] | growth inhibition [2] | growth inhibition [3] | growth inhibition [4] | growth inhibition [5] | growth inhibition [6] |
| --- | --- | --- | --- | --- | --- | --- |
| CC12OC(=O)C(C#N)C1(C)C1C(=O)CCCC12 (stereo unspecified) | -2.8% | -7.55% | 7.4% | 1.9% | -0.3% | -8.55% |
| C[C@]12CCC(=O)C=C1CC[C@@H]1C2CC[C@]2(C)NC(=O)C(C#N)CC12 (stereo partly specified) | -29.1% | -10.2% | -14.9% | -23.9% | -15.2% | -9.6% |
| CCOC(=O)c1cc(-c2ccccc2)c(-c2ccccc2)c(-c2ccccc2)c1-c1ccccc1 | 28.4% | 9.15% | 19.6% | 18.3% | 2.75% | 14.6% |
| CC1=C(CCC(=O)O)c2cc3nc(cc4[nH]c(cc5[nH]c(cc1n2)c(C)c5C(C)O)c(C)c4C(C)O)C(C)=C3CCC(=O)O (stereo unspecified) | 12.4% | 5.2% | 7.7% | 29.8% | 21.6% | 1.65% |
| CCn1c(=O)c(C(=O)O)c(Cl)c2cc3c(cc21)OCO3 | 10.3% | 9% | 17.5% | 18.9% | 6.15% | 38.2% |
| COc1cc(C2CC(C)(N3CCCC3)Oc3cc4c(cc32)OCO4)cc(OC)c1OC (stereo unspecified) | 1.2% | -1.6% | 9.5% | -47.4% | -11.8% | 5.95% |
| Cn1nc(-c2ccccc2)c(C(=O)/C=C/c2ccc(Cl)cc2)c(N2CCCC2)c1=O | -5.1% | -1.5% | -4.9% | -5.95% | 14.8% | -10.1% |
| COc1ccccc1OCC(COC(=O)Nc1ccccc1)OC(=O)Nc1ccccc1 (stereo unspecified) | -44.2% | -27.2% | -30.4% | -0.6% | -17.6% | -17.8% |
| NC(=O)C(=O)C(c1ccccc1)S(=O)(=O)Cc1ccccc1 (stereo unspecified) | -59.5% | -39.1% | -40.3% | -13.7% | -25.4% | -32.1% |
| O=C(Cc1nc2ccccc2o1)C(=O)Nc1ccc(Cl)cc1Cl | 10.7% | -4.6% | 0.8% | 17.1% | -15.7% | 16.2% |
| CC(=NCc1ccccc1)c1c(C)cc(=O)n(-c2ccccc2)c1O | -12.8% | -6.45% | -6.15% | -70.5% | -24.8% | -12% |
| CC(C)C1CCC2(C)C(CCC3C4(C)CCCC32OC4=O)C1 (stereo unspecified) | -17.7% | -13.6% | -4.8% | -27.2% | -0.15% | 23.7% |
| CC(C)(C)c1ccc(OC(=O)NCCCCCCNC(=O)Oc2ccc(C(C)(C)C)cc2)cc1 | -5.65% | 23.9% | 4.8% | 92.3% (active) | -2.85% | -8.5% |
| CCOC(=O)C1=C(c2ccccc2)OC(N)=C(C#N)C1c1ccccc1 (stereo unspecified) | -16.9% | -8.4% | -17.6% | 7.6% | 25.3% | -4.85% |
| O=C1c2cn[nH]c2C(c2ccccc2)N1c1ccccc1 (stereo unspecified) | 44.1% | 6.8% | 22.6% | 24.3% | 27.9% | 38.9% |
| NC(N)=NNC(=S)S | 10.9% | -5.15% | 23.5% | 5.1% | 20.3% | 12.8% |
| CC(=O)N(C)N=NCCCl | 26.2% | 7.2% | 10.2% | -29.1% | 12% | 3.85% |
| Cc1ccc2cccc(N)c2n1 | 21.4% | -0.15% | -8% | -33.5% | 18% | 7.2% |
| CCOC(=O)C1CC(CCl)OC1=O (stereo unspecified) | -3.65% | 7.1% | 2.1% | -22.9% | 0.6% | 3.95% |
| O=C(O)c1ccc(C(=O)O)nc1 | -39.7% | -4.75% | 0.95% | -14.4% | 4.8% | -1.35% |
| O=C(C[n+]1cccc2cccc(O)c21)c1ccc2ccccc2c1 | 6.6% | 7.6% | 18.8% | 26.6% | 1.15% | 2.7% |

| SMILES | growth inhibition [1] | growth inhibition [2] | growth inhibition [3] | growth inhibition [4] | growth inhibition [5] | growth inhibition [6] |
| --- | --- | --- | --- | --- | --- | --- |
| Cc1c([N+](=O)[O-])cc(C(C)(C)C)c(OC(=O)C(Cl)(Cl)Cl)c1[N+](=O)[O-] | 58.3% | 72.5% (active) | 73.9% (active) | 78.8% (active) | 88.9% (active) | 72.8% (active) |
| COc1cc(C=Nc2ccc(Cl)cc2)ccc1O | -35.9% | -25.9% | -19.1% | -20.6% | -24.9% | -43.3% |
| CCCCCOCC(O)CNCCNCC(O)COCCCCC (stereo unspecified) | 8% | 0% | 14.3% | -55.6% | -23.2% | 0% |
| O=C(Cl)C1C2C=CC(C2)C1C(=O)Cl (stereo unspecified) | 3.1% | -20.4% | -2.35% | -9.15% | 15.6% | 2.55% |
| Cn1c(CC(O)(C(F)(F)Cl)C(F)(F)Cl)cc(=O)n1-c1ccccc1 | 41.6% | 1.3% | 8.7% | 6.25% | 7% | 7.2% |
| COC(=O)c1ccccc1S(=O)(=O)NC(C)C | 10.8% | -1.15% | 16.9% | 11.8% | -4.7% | 25.8% |
| Cc1c2ccccc2nc(CSCC(O)CO)[n+]1[O-] (stereo unspecified) | -8.4% | 10.7% | 12.3% | -55.6% | 14.4% | 6.85% |
| CCCN(CCC)C1=Nc2ccccc2-n2cnnc2C1 | -22.4% | 3.45% | -25.6% | 3.1% | -2.25% | -11.4% |
| O=[N+]([O-])c1cccc(S/N=C/c2ccccc2)c1 | 98.8% (active) | 98.4% (active) | 99% (active) | 92.3% (active) | 98.5% (active) | 98.8% (active) |
| Cc1ccc(O)c(C)n1 | 4.2% | 14% | 0.15% | 7% | -0.2% | -2.9% |
| C(=C(/C=C/C(=C/c1ccccc1)c1ccccc1)c1ccccc1)\c1ccccc1 | 33.5% | 13.8% | -11.7% | -59% | 0.65% | -0.65% |
| CSc1c(C(=O)Nc2ccc(C)cc2)c(N)nn1-c1ccccc1 | 20.8% | -12.3% | 20.4% | 12.8% | 4.35% | 2.7% |
| O=C1NC(N2CCCC(CO)C2)=N/C1=C\c1cccs1 (stereo unspecified) | 8.1% | -6.8% | -3.4% | 3.25% | -14.4% | -39.7% |
| C=C(C)C(=O)OC1C/C(CO)=C\C(O)C/C(C)=C/C2OC(=O)C(=C)C21 (stereo unspecified) | 55% | 31.1% | 33.7% | 48% | 41.5% | -46.7% |
| Oc1[nH]c2ccccc2c1N=Nc1nc(-c2ccc(Br)cc2)cs1 | -24.9% | -24.8% | -17.4% | -10.2% | 12% | 5.5% |
| O=C(C[n+]1ccccc1)c1ccc([N+](=O)[O-])cc1 | -3.35% | -2.2% | -4.45% | -30.1% | -6.7% | 38.7% |
| COc1cc(C(Nc2ccccn2)c2cc3c(cc2O)OCO3)cc(OC)c1O (stereo unspecified) | 28.2% | 46.5% | 39.3% | 30.9% | 15.7% | 24.2% |
| CC(C)(C)OC(=O)NC(Cc1ccc(OCc2ccccc2)cc1)C(=O)NC(CCCCNC(=O)OCc1ccccc1)C(=O)NC(CCCCNC(=O)OCc1ccccc1)C(=O)ON1C(=O)CCC1=O (stereo unspecified) (Boc-Tyr(Bn)-Lys(Cbz)-Lys(Cbz)-OSu; configuration not given here) | -1.85% | 2.95% | 6.6% | 6.15% | 8.6% | 16.5% |
| NC(=O)N/N=C/c1ccc(Cl)cc1Cl | -3.7% | -5.55% | -8.25% | -1.65% | 4.8% | -13.6% |
| NCCCCCCNCc1cccc2ccccc12 | -9.85% | -13.1% | -9.7% | 6.05% | -10.3% | -31.4% |
